# Source: PubChem BioAssay AID504454 (NMMLSC, 2011)
# Screen size: about 340,000 compounds; about 1,400 (0.41%) were called active.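 Rule for the calls: active = response above a set limit, near 3 SD of response in nonfluorescent compounds (cut at about 42% in these data); inactive = the rest.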 The entries come from a sample that favours actives as a whole.
# Target: Beta-2 adrenergic receptor (Homo sapiens) (UniProt P07550)
# Assay: beta2AR agonists driving receptor internalization, primary screen, cell-based, FAP fluorogen, flow cytometry (AID 504454)
# Settings: Am2.2-beta2AR cells, stronger effect = higher value, concentration not given here
# Chain of Beta-2 adrenergic receptor (Homo sapiens) (P07550 whole entry, looked up): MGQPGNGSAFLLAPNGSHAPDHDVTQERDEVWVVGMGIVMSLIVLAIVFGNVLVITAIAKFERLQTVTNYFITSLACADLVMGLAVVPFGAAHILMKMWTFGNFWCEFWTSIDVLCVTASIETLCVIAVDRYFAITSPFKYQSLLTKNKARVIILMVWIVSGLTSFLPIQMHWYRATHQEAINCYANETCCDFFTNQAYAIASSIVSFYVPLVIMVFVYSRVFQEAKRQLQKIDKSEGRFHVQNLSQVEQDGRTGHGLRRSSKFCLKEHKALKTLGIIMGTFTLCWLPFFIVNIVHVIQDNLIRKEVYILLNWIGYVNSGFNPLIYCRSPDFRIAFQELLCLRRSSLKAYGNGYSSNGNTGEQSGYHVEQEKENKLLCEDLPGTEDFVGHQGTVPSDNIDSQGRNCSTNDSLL
row,SMILES,response
1,CCCCCc1ccc(-c2ccc(C(=O)O)cc2)nc1,-1.17% (inactive)
2,CN1CCN(C(CNS(=O)(=O)c2cccs2)c2cccnc2)CC1 (stereo unspecified),-2.41% (inactive)
3,CC1=NOC(=O)/C1=C\c1ccccc1,10.9% (inactive)
4,C/C(=N\N)c1c(-c2ccccc2)c2cc(Br)ccc2[nH]c1=O,-0.61% (inactive)
5,N#Cc1cccc(NC(=O)COC(=O)c2ccccc2C(=O)c2ccc(Cl)c([N+](=O)[O-])c2)c1,46.3% (active)
6,CCCN(CCC)S(=O)(=O)c1ccc(C(=O)NNC(=O)c2cc(OC)c(OC)c(OC)c2)cc1,4.58% (inactive)
7,Cc1cc(C)n(CCNS(=O)(=O)c2ccc(Cl)cc2)n1,-1.1% (inactive)
8,COc1ccc(NC(=O)CN(C)C(=O)c2cccc(S(=O)(=O)N3CCN(c4ccccc4)CC3)c2)cc1,6.13% (inactive)
9,Cc1nc(-c2ccc(Cl)cc2)sc1C1(C)CC(c2ccc(Br)cc2)=NO1 (stereo unspecified),-4.06% (inactive)
10,NC(=O)C1(N2CCCC2)CCN(Cc2ccccc2)CC1,-1.07% (inactive)
11,O=c1[nH]c(=S)[nH]c(O)c1/C=C1\C=Nc2ccccc21,57.7% (active)
12,CCCn1c(C)cc(/C=C(\C#N)C(=O)OCC(=O)Nc2cc(OC)c(OC)c(OC)c2)c1C,-0.22% (inactive)
13,O=C1C2C3C=CC(C4CC34)C2C(=O)N1/N=C/c1ccc(-c2ccccc2[N+](=O)[O-])o1 (stereo unspecified),42.1% (active)
14,COC(=O)c1[nH]c2ccccc2c1NC(=O)CN1CCCc2ccccc21,6.44% (inactive)
15,O=S(=O)(NCCSc1ccccn1)c1ccc(Cl)cc1,-2.74% (inactive)
16,CCOC(=O)c1c(-c2ccccc2)oc2cc(Br)c(O)c(C=O)c12,56.8% (active)
17,CCN(CC(=O)Nc1ccccc1C(F)(F)F)C(=O)CSCc1c(C)noc1C,-3.25% (inactive)
18,CCOC(=O)c1ccc(NC(=O)Cn2cnc3cc(C)c(C)cc32)cc1,9.03% (inactive)
19,Cn1c(=S)sc2ccc3ccccc3c21,59.5% (active)

row,SMILES,response
1,O=C1c2ccccc2C(=O)N1CCC#Cc1ccc2cc(C3(O)CCCCC3)oc(=O)c2c1,5.43% (inactive)
2,O=C1c2oc3ccccc3c(=O)c2C(c2cccc(O)c2)N1c1ccccn1 (stereo unspecified),-12.8% (inactive)
3,COc1ccc(CS(=O)/C(Cl)=C(/Cl)C(=O)Nc2ccc(OC)nc2)cc1 (stereo unspecified),52.3% (active)
4,COc1ccc(CCNC(=O)c2ccc3c(c2)NC(=O)C(N2CCOCC2)S3)cc1OC (stereo unspecified),3.69% (inactive)
5,CCCOc1ccc(C2c3c(oc4cc(C)c(C)cc4c3=O)C(=O)N2CCCN2CCOCC2)cc1 (stereo unspecified),-4.95% (inactive)
6,O=C(N/C(=C/c1ccc(Cl)cc1)C(=O)N1CCCCC1)c1ccco1,6.34% (inactive)
7,Clc1ccc2nc(-c3ccccc3)nc(C(Cl)Cl)c2c1,50% (active)
8,COc1ccc(CCNC(=O)CCc2ccccc2O)cc1OC,0.69% (inactive)
9,CCCCN(CC)C(=O)C1CCCN(S(=O)(=O)c2cccc3nsnc23)C1 (stereo unspecified),-4.41% (inactive)
10,CCOC(=O)C1CCN(CC(=O)Nc2ccc(OC)c(S(=O)(=O)N3CCCCC3)c2)CC1,11.9% (inactive)
11,COc1ccc(OC)c(NC(=O)c2sc3nc(C)cc(C)c3c2N)c1,72.5% (active)
12,COc1ccc(C2CC(c3cccs3)Nc3nnnn32)cc1 (stereo unspecified),12.6% (inactive)
13,O=C(Nc1ccc(N2CCOCC2)cc1)c1ccc(-c2ccccc2[N+](=O)[O-])o1,15.6% (inactive)
14,COc1ccc(OC)c(CCNC(=O)CCn2ccc3cc(S(=O)(=O)N4CCCC4)ccc32)c1,1.18% (inactive)
15,CCOCCCNC(=O)c1c[nH]c2cc(C)ccc2c1=O,-5.06% (inactive)
16,COc1cc(OC)cc(C(=O)NNC(=O)CCOc2ccccc2OC)c1,4.38% (inactive)
17,COc1ccc(C[C@H]2CN3C(=NC[C@H]3C)N2CCNC(=O)CCC2CCCCC2)cc1,8.82% (inactive)
18,CC(C)OC(=O)c1ccc(COc2ccc3ccc(=O)oc3c2)o1,-3.14% (inactive)
19,CCOc1ccccc1N1C(=O)CC(Sc2nccc(C)n2)C1=O (stereo unspecified),47.5% (active)

row,SMILES,response
1,Cc1ccc(NC(=O)COC(=O)C2C3CC4OC(=O)C2C4C3)cc1Cl (stereo unspecified),5.53% (inactive)
2,COc1cc(/C=C2\SC(=O)NC2=O)ccc1OCc1ccc(Cl)nc1,12.6% (inactive)
3,CCCCNC(=S)NNC(=O)c1cc(C)on1,8.38% (inactive)
4,COc1ccc(N2C(=O)CC(Sc3n[nH]c(-c4ccc(C)cc4)n3)C2=O)cc1 (stereo unspecified),1.89% (inactive)
5,Cc1cnc(C)c(N2CCN(C(=O)C3CCC(=O)N(CCc4cccc(F)c4)C3)CC2)n1 (stereo unspecified),-4.11% (inactive)
6,O=[N+]([O-])/C=C/c1ccc2c(ccn2Cc2ccccc2)c1,48.2% (active)
7,O=C(/C=C/c1ccco1)NC(=S)Nc1ccccc1Br,12.9% (inactive)
8,COc1cccc2[nH]c(C(=O)NCCc3ccccc3)cc12,1.88% (inactive)
9,O=C(/C=C/c1ccc(Cl)c([N+](=O)[O-])c1)c1cccnc1,77.9% (active)
10,CCc1c(SCCC(=O)O)nc2ccccc2c1C,-4.7% (inactive)
11,COc1cc(C(=O)NCc2ccncc2)cc(Br)c1OCc1ccccc1,7.17% (inactive)
12,C=CCNC(=O)COC(=O)c1ccccc1C(=O)N(C)C1CCCCC1,2.56% (inactive)
13,Cc1nn(Cc2ccccc2)c(C)c1C(=O)N1CCN(CC(=O)Nc2ccccc2Cl)CC1,4.22% (inactive)
14,COC(=O)c1ccc(C23CC4(C2)[C@H](CN(Cc2cccnc2)[C@@H]4c2ccccc2)C3c2ccc(Cl)nc2)cc1 (stereo partly specified),5.54% (inactive)
15,CCN1CCN(C(=O)CSc2ccc(C)cc2)CC1,11.4% (inactive)
16,CCN(CC)c1ccc(C(=O)OCC(=O)c2ccco2)cc1,4.24% (inactive)
17,O=C(Nc1cccnc1)c1ccc(Cl)cc1[N+](=O)[O-],0.76% (inactive)
18,CCOC(=O)/C(C#N)=C/c1ccc(OCC(=O)Nc2ccccc2)c(OC)c1,46.3% (active)
